# Bioassay records deposited in PubChem by Paczesny and Yang Labs, IUPUI and University of Michigan.
# ST2 inh: blocks human ST2 binding to IL-33 | Q01638 | AlphaLISA ST2-Fc/biotin-IL-33 interaction, 1 h | inhibition, % for hits at 17 µM | hit rate 2.3% among 78,000 | AID 1259354; in the data active = inhibition above about 30%
# Target sequence (Q01638 whole entry, looked up): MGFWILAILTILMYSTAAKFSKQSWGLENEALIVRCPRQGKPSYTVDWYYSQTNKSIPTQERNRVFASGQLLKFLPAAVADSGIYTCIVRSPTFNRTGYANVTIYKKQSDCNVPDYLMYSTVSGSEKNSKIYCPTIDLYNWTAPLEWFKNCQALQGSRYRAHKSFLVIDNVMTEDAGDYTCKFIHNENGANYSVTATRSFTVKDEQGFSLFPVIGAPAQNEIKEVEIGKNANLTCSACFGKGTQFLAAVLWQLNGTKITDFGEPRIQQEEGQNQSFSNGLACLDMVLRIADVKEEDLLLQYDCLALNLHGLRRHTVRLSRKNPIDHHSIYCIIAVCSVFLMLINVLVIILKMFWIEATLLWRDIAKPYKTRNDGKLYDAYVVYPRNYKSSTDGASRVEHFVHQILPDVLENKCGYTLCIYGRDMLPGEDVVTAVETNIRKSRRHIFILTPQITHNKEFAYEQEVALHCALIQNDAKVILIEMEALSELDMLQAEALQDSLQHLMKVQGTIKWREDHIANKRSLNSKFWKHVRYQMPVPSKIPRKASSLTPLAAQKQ
# Hits are given with their value; . = inactive. Shown is part of a subset that was picked to be rich in hits.
SMILES,ST2 inh
COc1cc(/C=C/c2nc3ccccc3c(=O)n2-c2cccc([N+](=O)[O-])c2)ccc1O,.
COc1cccc(C(=O)Nc2ccc(Nc3nc(C)cc(Nc4ccc(C)cc4)n3)cc2)c1,.
Cc1ccc(NCN2C(=O)S/C(=C/c3ccccc3)C2=O)cc1Cl,.
C(=Nc1cnc2ccccc2c1)c1c2n(c3ccccc13)CCCN2,30%
COc1ccc(N/C=C(/c2cc(O)ccc2O)[N+](=O)[O-])cc1,45.0%
O=C(NCCN1CCOCC1)Nc1ccc(Cl)cc1,.
Cc1cc(C)n(CCCNC(=O)c2nc3ccccc3[nH]c2=O)n1,.
Cn1cc(CC(=O)NCc2ccco2)c2ccccc21,.
Cc1ccc(-c2cc(O)cc3sc(=O)oc23)cc1,.
Cc1ccnc(NC(c2ccncc2)c2ccc3cccnc3c2O)c1 (centres undefined),.
O=C(NC1CCN(C(=O)c2ccncc2)CC1)C1CC2(CCNCC2)CN1 (centres undefined),.
COc1ccc(NC2(C(=O)N3[C@@H]4CC[C@H]3CNC(=O)C4)CCCC2)cc1,.
O=C1C(=O)N(CCCn2ccnc2)C(c2ccco2)C1=C(O)c1ccc(Cl)cc1 (centres undefined),.
CCC(CC)C(=O)Nc1ccc(Nc2nc(C)cc(Nc3ccccc3)n2)cc1,.
Cc1ccc(-n2c(SCC(=O)Nc3ccccc3F)nc3c(c2=O)SCC3)cc1,32%
Cc1ccc(N2C(=O)C(N3C(=O)c4cccc([N+](=O)[O-])c4C3=O)C2c2cccs2)cc1Cl (centres undefined),.
CN1CCN(C(=O)C(c2ccccc2)c2ccccc2)CC1,.
O=C(c1ccc2c(c1)C1C=CCC1C(c1ccc([N+](=O)[O-])cc1)N2)N1CCCCCC1 (centres undefined),40%
O=[N+]([O-])c1ccc(N2CCN(S(=O)(=O)c3ccc(Cl)c(Cl)c3)CC2)cc1NC1CC1,30%
CCn1c2ccccc2c2cc(C3C(C#N)=C(N)OC4=C3C(=O)CCC4)ccc21 (centres undefined),.
Nc1ccc2nc3c(=O)[nH]c(=O)[nH]c3nc2c1,53.0%
Cc1ccccc1C1C(C#N)=C(N)OC2=C1C(=O)CC(C)(C)C2 (centres undefined),.
Cc1ccc(CN2C[C@H](O)C[C@H]2c2nc(-c3cccc(C)c3)no2)cc1,.
CCN1CCN(C(c2cccs2)C(C)NS(=O)(=O)c2ccc(Cl)cc2)CC1 (centres undefined),.
COc1ccc2c(c1)CN(c1ccc(C(=O)O)cc1)CO2,.
SMILES,ST2 inh
Cn1cc(C2c3nc[nH]c3CCN2Cc2cccn2-c2nccs2)cn1 (centres undefined),.
O[C@@H]1C[C@@H](c2nc(-c3ccc(C(F)(F)F)cc3)no2)N(Cc2cc3ccccc3o2)C1,.
Cc1ccc(C2c3nc[nH]c3CCN2Cc2cc(C)ccc2O)cc1 (centres undefined),.
O=C(O)c1cccc(NS(=O)(=O)c2ccccc2)c1,.
O=C1NC(=O)c2cc(N=Cc3ccc(Cl)cc3)ccc21,.
CCN1CCCC1CNC(=O)CCC(=O)Nc1ccc2nc(N3CCN(C)CC3)cc(C)c2c1 (centres undefined),.
CCN(CC)Cc1cnc2c(C(=O)Nc3c(C)cc(=O)[nH]c3C)cnn2c1,.
CN(Cc1ccc2c(c1)OCO2)C(=O)c1cccc(C#CC(C)(C)O)c1,.
COc1ccc(NC(=O)c2sc3ccccc3c2Cl)cc1Cl,.
CCCNC(=O)c1cc2nc(-c3ccc(Cl)cc3)cc(C(F)(F)F)n2n1,.
Nc1ccc(Sc2cccc(S(=O)(=O)c3cccc(Sc4ccc(N)cc4)c3)c2)cc1,.
Cc1cc2c(cc1[N+](=O)[O-])-c1ncccc1C2=Nc1ccccc1,32%
CC(=O)c1ccc(N2N=C(C)/C(=C/c3ccc(-c4cccc([N+](=O)[O-])c4)o3)C2=O)cc1,.
COc1ccc(-c2cnn(-c3ccccc3)c2N)cc1OC,.
CN1CCN([C@H]2[C@@H]3OC[C@@H](O3)[C@@H](NC(=O)Nc3ccccc3)[C@@H]2O)CC1,35.0%
Fc1cccc(-c2nnc3n2N=C(c2cccc(Br)c2)CS3)c1,.
CCOC(=O)C(CC)Sc1nc2c(c(=O)n1-c1ccc(C)cc1)SCC2 (centres undefined),.
CC(C)c1cc(N2CCCC3(CC2)CNC(=O)O3)nc(C(F)(F)F)n1 (centres undefined),.
COc1ccc(-c2csc(NC(=O)c3cc(=O)c4ccccc4o3)n2)cc1,.
CC(=O)N1c2ccccc2C(=O)OC1c1cccnc1 (centres undefined),.
COCCN1CCC(CN(CC2CCCO2)C(=O)c2ccccc2SC)CC1 (centres undefined),.
O=C(c1ccc([N+](=O)[O-])cc1)N1CCN(c2ccccn2)CC1,.
CC(=O)[C@]1(O)Cc2c(O)c3c(c(O)c2[C@@H](O[C@H]2C[C@H](N)[C@H](O)[C@H](C)O2)C1)C(=O)c1ccccc1C3=O,34.0%
CCCCN(CC)Cc1c(C)[nH]c2ccc(C)cc2c1=O,.
CNCC(=O)N(Cc1ccccc1)Cc1cccc(C)n1,.
SMILES,ST2 inh
Cc1nn(C(=O)CCCCCNC(=O)c2ccccc2)c(C)c1Cl,.
O=C(CSc1nc2c(c(=O)n1-c1ccc(Cl)cc1)SCC2)Nc1cccc(Cl)c1,.
CCC(=O)N1c2ccccc2NC2=C(C(=O)CC(c3ccccc3)C2)C1c1ccc2c(c1)OCO2 (centres undefined),.
COc1ccc(CNc2ncnc(NCc3ccc(OC)cc3)c2[N+](=O)[O-])cc1,.
COc1ccc(/C=C2\SC(c3ccc(C)cc3)=NC2=O)cc1OC,30.0%
CC(C)c1ccc(S(=O)(=O)CCc2ccccn2)cc1,.
COCc1cc(C)nc2sc(C(=O)Nc3ccc([N+](=O)[O-])cc3)c(N)c12,.
COc1cccc(C2CC(c3cccs3)=NN2C(=O)CSC2CCCCC2)c1OC (centres undefined),44%
N#C/C(=C\c1ccc(-c2cccc(C(F)(F)F)c2)o1)C(=O)O,.
Nc1ccc(-c2c3ccccc3nc3cc(N)ccc23)cc1,61.0%
O=C(Nc1cccc(S(=O)(=O)c2cccc(NC(=O)c3ccco3)c2)c1)c1ccco1,.
CCOc1ccc(NC(=O)CC2CCCCC2)cc1,.
COc1ccc(Nc2ccc3c4c(ncnc24)-c2ccccc2C3=O)cc1,.
COc1ccc(-c2c3c(=O)n(C)c(=O)n(C)c3cn2Cc2ccccc2)cc1,.
Cc1ccc(C)c(C2=C/C(=C3/c4ccccc4-c4ncccc43)C(=O)O2)c1,43%
N#CCSc1nc2c(sc3ccccc32)c(=O)n1C1CCCCC1,.
CNc1nc2c(C)cccn2c(=O)c1C=NCCO,83.0%
CCSc1nc(CC(=O)N2[C@@H]3CC[C@H]2CC(O)C3)cs1 (some centres undefined),.
Cc1nc(Oc2ccc3ccc(=O)oc3c2)c2c3c(sc2n1)CCC3,.
COc1ccc2nc3c(nc2c1)C(=O)c1ccccc1-3,32.0%
COc1ccc2nc3oc(C(=O)Nc4ccc(F)cc4F)cc3cc2c1,.
CC(=O)Cc1nsc(NC(=O)c2ccc(C)cc2)n1,.
O=c1/c(=C/c2cccc([N+](=O)[O-])c2)sc2n1CN(c1ccc3c(c1)OCO3)CN=2,36.0%
CN1CCc2c(sc3c2C(=O)NC(c2ccc(Cl)c(Cl)c2)N3)C1 (centres undefined),.
COC(=O)Oc1cc2oc(=O)sc2cc1Cl,.
SMILES,ST2 inh
O=[N+]([O-])c1ccc(S(=O)(=O)N2CCN(CCCc3ccccc3)CC2)cc1,34%
COc1cc(CC(=O)N2CC[C@H](CO)[C@H](O)C2)cc(OC)c1,.
COc1ccc(NC(=O)CN2C(=O)C(=O)c3ccccc32)c(OC)c1,.
CCOC(=O)C1C(=O)C=C(c2cccc(OC)c2)CC1c1ccc(OC)c(OC)c1 (centres undefined),.
COc1ccc(CC(=O)Nc2ccc(C)c([N+](=O)[O-])c2)cc1,.
CCS(=O)(=O)N1CCN(c2ccc([N+](=O)[O-])c(NCc3cccnc3)c2)CC1,.
